Source: the supplement of paper PMC10849652
Of roughly 8,800 targets only a part is listed; those with a hit were picked by preference. About 0.5% of all pairs of compound and target were hits.

Tests used:
Assay in all cases: log2 fold change, soluble protein after heating vs DMSO (PISA); higher = thermal stabilisation; K562 lysate, 10 uM; active = over 0.2 and 3.5 SD of the protein, either way, in both replicates (recomputed)
lapatinib = compound: CS(=O)(=O)CCNCc1ccc(-c2ccc3ncnc(Nc4ccc(OCc5cccc(F)c5)c(Cl)c4)c3c2)o1 [lapatinib]
Method in brief: (§1)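 The values are log-two fold changes in thermal stability compared with solvent controls and come from duplicates. They were obtained by TMTpro 16plex LC-MS/MS, with channel sums equalised, on the supernatant after 21,000xg for 90 min. That supernatant came from crude K562 extract at 1 mg/mL protein treated with 10 μM compound for 30 min, heated for 3 min across 48°C-58°C, pooled and brought to 0.5% NP-40 at 4°C.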

pictilisib = compound: CS(=O)(=O)N1CCN(Cc2cc3nc(-c4cccc5[nH]ncc45)nc(N4CCOCC4)c3s2)CC1 [pictilisib]
Method in brief: as §1

crizotinib = compound: C[C@@H](Oc1cc(-c2cnn(C3CCNCC3)c2)cnc1N)c1c(Cl)ccc(F)c1Cl [crizotinib]
Method in brief: as §1

[1] = compound: C[C@H](C1=CC=C(C=C1)C(=O)NC2=C3C=CNC3=NC=C2)N
Method in brief: as §1

duvelisib = compound: C[C@H](Nc1ncnc2nc[nH]c12)c1cc2cccc(Cl)c2c(=O)n1-c1ccccc1 [duvelisib]
Method in brief: as §1

gandotinib = compound: Cc1cc(Nc2cc(CN3CCOCC3)c3nc(C)c(Cc4ccc(Cl)cc4F)n3n2)n[nH]1 [gandotinib]
Method in brief: as §1

tozasertib = compound: Cc1cc(Nc2cc(N3CCN(C)CC3)nc(Sc3ccc(NC(=O)C4CC4)cc3)n2)n[nH]1 [tozasertib]
Method in brief: as §1

doramapimod = compound: Cc1ccc(-n2nc(C(C)(C)C)cc2NC(=O)Nc2ccc(OCCN3CCOCC3)c3ccccc23)cc1 [doramapimod]
Method in brief: as §1

bafetinib = compound: Cc1ccc(NC(=O)c2ccc(CN3CC[C@H](N(C)C)C3)c(C(F)(F)F)c2)cc1Nc1nccc(-c2cncnc2)n1 [bafetinib]
Method in brief: as §1

[2] = compound: Cc1cccc(CC(=O)N2CCc3c2ccc(-c2cn(C)c4ncnc(N)c24)c3F)n1
Method in brief: as §1

nilotinib = compound: Cc1cn(-c2cc(NC(=O)c3ccc(C)c(Nc4nccc(-c5cccnc5)n4)c3)cc(C(F)(F)F)c2)cn1 [nilotinib]
Method in brief: as §1

[3] = compound: Cc1nc(Nc2n[nH]c3c2CN(C(=O)N[C@H](CN(C)C)c2ccccc2)C3(C)C)c2sccc2n1
Method in brief: as §1

dasatinib = compound: Cc1nc(Nc2ncc(C(=O)Nc3c(C)cccc3Cl)s2)cc(N2CCN(CCO)CC2)n1 [dasatinib]
Method in brief: as §1

[4] = compound: Cc1ncc(-c2ccnc(Nc3ccc(S(C)(=O)=O)cc3)n2)n1C(C)C
Method in brief: as §1

[5] = compound: Cn1cc(-c2ccc3c(c2)CCN3C(=O)Cc2cccc(C(F)(F)F)c2)c2c(N)ncnc21
Method in brief: as §1

quisinostat = compound: Cn1cc(CNCC2CCN(c3ncc(C(=O)NO)cn3)CC2)c2ccccc21 [quisinostat]
Method in brief: as §1

tipifarnib = compound: Cn1cncc1[C@@](N)(c1ccc(Cl)cc1)c1ccc2c(c1)c(-c1cccc(Cl)c1)cc(=O)n2C [tipifarnib]
Method in brief: as §1

[6] = compound: NC(=O)Nc1cc(-c2cccc(F)c2)sc1C(=O)N[C@H]1CCCNC1
Method in brief: as §1

[7] = compound: NC(=O)c1cnc(N[C@@H]2CCCC[C@@H]2N)nc1Nc1cccc(-n2nccn2)c1
Method in brief: as §1

[8] = compound: NC1(c2ccc(-c3nc4ccn5c(=O)[nH]nc5c4cc3-c3ccccc3)cc2)CCC1
Method in brief: as §1

Measured: log2 fold change

OTC (UniProt P00480)
Sequence of UniProt P00480 (P00480 whole entry, looked up): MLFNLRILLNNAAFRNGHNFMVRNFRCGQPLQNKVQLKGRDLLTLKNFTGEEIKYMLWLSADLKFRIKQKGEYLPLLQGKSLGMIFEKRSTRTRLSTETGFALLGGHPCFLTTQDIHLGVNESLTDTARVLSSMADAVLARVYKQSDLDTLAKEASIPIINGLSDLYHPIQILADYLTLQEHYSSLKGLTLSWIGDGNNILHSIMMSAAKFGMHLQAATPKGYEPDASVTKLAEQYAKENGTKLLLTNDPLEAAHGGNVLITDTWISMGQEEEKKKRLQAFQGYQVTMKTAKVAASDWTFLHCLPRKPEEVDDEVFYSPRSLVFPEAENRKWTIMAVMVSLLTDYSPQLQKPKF
active: [1] -4.33
inactive: lapatinib -0.118 | pictilisib -0.026 | crizotinib -0.273 | duvelisib 0.159 | gandotinib -0.003 | tozasertib 0.161 | doramapimod 0.168 | bafetinib -0.412 | [2] 0.377 | nilotinib -0.105 | [3] -0.023 | dasatinib -0.347 | [4] -0.159 | [5] 0.106 | quisinostat -0.492 | tipifarnib 0.054 | [6] -0.055 | [7] 0.071 | [8] -0.075

NFAT5 isoform 5 (UniProt O94916)
inactive: lapatinib 0.033 | pictilisib -0.002 | crizotinib 0.053 | [1] -0.053 | duvelisib -0.041 | gandotinib 0.045 | tozasertib -0.039 | doramapimod 0.007 | bafetinib -0.041 | [2] 0.008 | nilotinib -0.012 | [3] -0.07 | dasatinib 0.008 | [4] 0.046 | [5] -0.014 | quisinostat -0.172 | tipifarnib -0.032 | [6] 0.031 | [7] 0.018 | [8] 0.039

OSBP (UniProt P22059)
Sequence of UniProt P22059 (P22059 whole entry, looked up): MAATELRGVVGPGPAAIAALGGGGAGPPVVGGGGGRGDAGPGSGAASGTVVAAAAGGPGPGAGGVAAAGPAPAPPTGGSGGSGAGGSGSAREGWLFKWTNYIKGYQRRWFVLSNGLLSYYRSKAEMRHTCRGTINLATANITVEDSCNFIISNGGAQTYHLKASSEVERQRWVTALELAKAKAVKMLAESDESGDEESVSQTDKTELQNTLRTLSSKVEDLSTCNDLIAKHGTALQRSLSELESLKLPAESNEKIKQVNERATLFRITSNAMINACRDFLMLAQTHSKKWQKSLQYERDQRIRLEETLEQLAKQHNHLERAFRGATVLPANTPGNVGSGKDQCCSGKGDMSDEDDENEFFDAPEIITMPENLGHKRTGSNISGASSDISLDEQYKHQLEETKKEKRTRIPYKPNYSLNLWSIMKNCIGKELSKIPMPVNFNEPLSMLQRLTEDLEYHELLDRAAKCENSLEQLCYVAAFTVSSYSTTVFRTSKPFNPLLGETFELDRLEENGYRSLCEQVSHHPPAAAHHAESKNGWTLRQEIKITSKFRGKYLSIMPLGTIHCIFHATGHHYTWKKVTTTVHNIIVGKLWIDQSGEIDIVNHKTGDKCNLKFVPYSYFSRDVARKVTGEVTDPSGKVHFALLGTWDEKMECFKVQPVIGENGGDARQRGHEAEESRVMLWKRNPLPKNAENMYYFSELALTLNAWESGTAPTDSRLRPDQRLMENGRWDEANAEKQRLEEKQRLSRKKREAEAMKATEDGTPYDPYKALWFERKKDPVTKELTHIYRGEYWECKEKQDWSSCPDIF
active: dasatinib -0.221
inactive: lapatinib -0.101 | pictilisib -0.046 | crizotinib 0.007 | [1] 0 | duvelisib 0.037 | gandotinib -0.072 | tozasertib -0.015 | doramapimod -0.028 | bafetinib -0.093 | [2] 0.03 | nilotinib -0.073 | [3] 0.005 | [4] -0.015 | [5] -0.011 | quisinostat 0 | tipifarnib 0.042 | [6] 0.012 | [7] 0.031 | [8] 0.04

MRPS31 (UniProt Q92665)
inactive: lapatinib 0.012 | pictilisib 0.012 | crizotinib -0.02 | [1] -0.002 | duvelisib -0.015 | gandotinib -0.006 | tozasertib 0.033 | doramapimod 0.047 | bafetinib -0.009 | [2] 0.051 | nilotinib -0.005 | [3] -0.002 | dasatinib -0.034 | [4] 0.034 | [5] 0.002 | quisinostat -0.046 | tipifarnib 0.015 | [6] 0.022 | [7] -0.026 | [8] -0.014

NEK9 (UniProt Q8TD19)
inactive: lapatinib -0.013 | pictilisib 0.039 | crizotinib 0.057 | [1] -0.092 | duvelisib 0.006 | gandotinib 0.108 | tozasertib 0.025 | doramapimod -0.033 | bafetinib 0.014 | [2] 0.019 | nilotinib -0.024 | [3] 0.13 | dasatinib -0.002 | [4] 0.007 | [5] 0.001 | quisinostat -0.042 | tipifarnib -0.018 | [6] 0.033 | [7] 0.003 | [8] -0.026

NUMBL (UniProt Q9Y6R0)
Sequence of UniProt Q9Y6R0 (Q9Y6R0 whole entry, looked up): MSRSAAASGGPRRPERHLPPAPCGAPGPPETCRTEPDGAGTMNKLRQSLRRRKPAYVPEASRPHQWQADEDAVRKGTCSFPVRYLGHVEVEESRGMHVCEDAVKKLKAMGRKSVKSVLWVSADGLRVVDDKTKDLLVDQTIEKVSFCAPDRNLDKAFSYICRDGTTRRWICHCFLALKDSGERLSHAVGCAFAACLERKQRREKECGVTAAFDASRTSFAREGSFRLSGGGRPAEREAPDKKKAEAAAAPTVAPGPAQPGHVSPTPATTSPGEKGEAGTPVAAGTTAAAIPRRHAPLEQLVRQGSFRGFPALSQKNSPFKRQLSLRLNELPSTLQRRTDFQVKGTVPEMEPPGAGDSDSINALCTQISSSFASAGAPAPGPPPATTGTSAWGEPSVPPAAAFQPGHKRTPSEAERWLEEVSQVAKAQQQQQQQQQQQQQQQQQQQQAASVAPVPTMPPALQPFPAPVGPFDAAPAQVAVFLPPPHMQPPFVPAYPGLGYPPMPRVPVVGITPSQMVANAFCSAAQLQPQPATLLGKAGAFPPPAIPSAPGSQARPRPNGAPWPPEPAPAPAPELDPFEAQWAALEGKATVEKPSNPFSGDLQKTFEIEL
active: [6] -0.415
inactive: lapatinib 0.01 | pictilisib 0.111 | crizotinib 0.066 | [1] 0.018 | duvelisib 0.162 | gandotinib 0.176 | tozasertib 0.036 | doramapimod 0.247 | bafetinib 0.041 | [2] 0.036 | nilotinib 0.038 | [3] -0.013 | dasatinib -0.041 | [4] -0.12 | [5] 0.219 | quisinostat 0.04 | tipifarnib -0.06 | [7] -0.055 | [8] -0.046

NMT1 (UniProt P30419)
inactive: lapatinib 0.02 | pictilisib 0.005 | crizotinib -0.006 | [1] 0.016 | duvelisib -0.023 | gandotinib -0.021 | tozasertib 0.012 | doramapimod -0.015 | bafetinib 0.09 | [2] -0.034 | nilotinib -0.037 | [3] 0.044 | dasatinib 0.058 | [4] -0.016 | [5] -0.022 | quisinostat -0.065 | tipifarnib 0.001 | [6] 0.007 | [7] -0.005 | [8] -0.057

NRIP1 (UniProt P48552)
inactive: lapatinib -0.052 | pictilisib -0.007 | crizotinib -0.155 | [1] -0.396 | duvelisib -0.014 | gandotinib 0.407 | doramapimod 0.048 | bafetinib -0.07 | [2] 0.26 | nilotinib 0.035 | [3] -0.127 | dasatinib 0.135 | [4] 0.035 | [5] 0 | quisinostat -0.437 | tipifarnib -0.03 | [6] 0.083 | [7] 0.022 | [8] -0.048

NOCT (UniProt Q9UK39)
inactive: lapatinib -0.025 | crizotinib 0.024 | duvelisib 0.039 | tozasertib 0.111 | doramapimod 0.063 | nilotinib -0.045 | [3] 0.011 | dasatinib 0.013 | [4] -0.084 | [5] 0.017 | quisinostat 0 | tipifarnib 0.061 | [6] 0.043 | [7] 0.004 | [8] -0.014

MYBL2 (UniProt P10244)
inactive: crizotinib -0.018 | [1] 0.181 | duvelisib -0.011 | gandotinib -0.286 | tozasertib 0.001 | doramapimod 0.017 | [2] -0.184 | dasatinib -0.055 | [5] -0.012 | quisinostat -0.071 | [6] -0.021 | [8] -0.015

ORC1 (UniProt Q13415)
inactive: tozasertib 0.023

P2RY1 (UniProt P47900)
Sequence of UniProt P47900 (P47900 whole entry, looked up): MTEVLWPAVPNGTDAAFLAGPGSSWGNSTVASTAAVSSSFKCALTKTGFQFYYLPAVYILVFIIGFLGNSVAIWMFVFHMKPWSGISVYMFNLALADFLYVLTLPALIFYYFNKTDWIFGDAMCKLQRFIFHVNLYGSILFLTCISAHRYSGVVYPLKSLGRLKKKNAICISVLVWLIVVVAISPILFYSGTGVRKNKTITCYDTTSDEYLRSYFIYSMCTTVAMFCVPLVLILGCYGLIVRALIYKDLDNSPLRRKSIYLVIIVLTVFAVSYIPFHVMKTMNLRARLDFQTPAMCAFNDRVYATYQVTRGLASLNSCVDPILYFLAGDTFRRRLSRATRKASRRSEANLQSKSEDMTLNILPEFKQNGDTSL
active: pictilisib -0.444
inactive: lapatinib -0.091 | [1] -0.02 | duvelisib 0.092 | gandotinib 0.012 | tozasertib 0.1 | bafetinib 0.021 | [2] 0.007 | dasatinib 0.012 | [5] -0.027 | [7] -0.182 | [8] 0.004

NSUN7 (UniProt Q8NE18)
Sequence of UniProt Q8NE18 (Q8NE18 whole entry, looked up): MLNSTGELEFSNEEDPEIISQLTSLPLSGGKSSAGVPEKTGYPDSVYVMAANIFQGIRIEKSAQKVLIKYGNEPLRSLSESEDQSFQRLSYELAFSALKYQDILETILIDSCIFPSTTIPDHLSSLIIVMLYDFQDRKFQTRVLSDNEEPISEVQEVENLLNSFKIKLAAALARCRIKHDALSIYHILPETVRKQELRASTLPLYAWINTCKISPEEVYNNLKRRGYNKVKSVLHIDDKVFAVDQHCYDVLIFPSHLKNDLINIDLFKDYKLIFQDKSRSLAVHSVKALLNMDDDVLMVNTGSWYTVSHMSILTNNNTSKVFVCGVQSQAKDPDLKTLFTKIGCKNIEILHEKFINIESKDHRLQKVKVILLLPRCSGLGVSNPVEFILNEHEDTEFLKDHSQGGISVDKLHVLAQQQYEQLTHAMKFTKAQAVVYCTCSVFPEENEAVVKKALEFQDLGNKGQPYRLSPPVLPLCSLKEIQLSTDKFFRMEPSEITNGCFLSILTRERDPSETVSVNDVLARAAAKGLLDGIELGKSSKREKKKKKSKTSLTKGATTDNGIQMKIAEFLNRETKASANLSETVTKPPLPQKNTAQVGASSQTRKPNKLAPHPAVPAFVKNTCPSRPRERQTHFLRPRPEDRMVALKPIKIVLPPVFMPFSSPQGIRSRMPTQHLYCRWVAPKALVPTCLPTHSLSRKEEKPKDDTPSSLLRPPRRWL
inactive: lapatinib -0.094 | pictilisib -0.001 | crizotinib -0.374 | [1] -0.039 | gandotinib 0.022 | tozasertib 0.152 | doramapimod 0.045 | bafetinib 0.285 | [2] 0.125 | [6] 0.01 | [7] 0.009 | [8] -0.031
active: quisinostat -0.573

MT-ATP8 (UniProt P03928)
Sequence of UniProt P03928 (P03928 whole entry, looked up): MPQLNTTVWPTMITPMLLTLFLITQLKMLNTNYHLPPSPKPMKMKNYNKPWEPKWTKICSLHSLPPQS
active: [1] 0.402
inactive: lapatinib 0.024 | pictilisib -0.002 | crizotinib -0.121 | gandotinib -0.054 | tozasertib -0.078 | doramapimod 0.011 | bafetinib -0.087 | [2] -0.107 | nilotinib 0.055 | [3] 0.177 | [4] 0.214 | quisinostat 0.043 | tipifarnib 0.085 | [6] 0.056 | [7] -0.067 | [8] -0.084

MYLK (UniProt Q15746)
Sequence of UniProt Q15746 (Q15746 whole entry, looked up): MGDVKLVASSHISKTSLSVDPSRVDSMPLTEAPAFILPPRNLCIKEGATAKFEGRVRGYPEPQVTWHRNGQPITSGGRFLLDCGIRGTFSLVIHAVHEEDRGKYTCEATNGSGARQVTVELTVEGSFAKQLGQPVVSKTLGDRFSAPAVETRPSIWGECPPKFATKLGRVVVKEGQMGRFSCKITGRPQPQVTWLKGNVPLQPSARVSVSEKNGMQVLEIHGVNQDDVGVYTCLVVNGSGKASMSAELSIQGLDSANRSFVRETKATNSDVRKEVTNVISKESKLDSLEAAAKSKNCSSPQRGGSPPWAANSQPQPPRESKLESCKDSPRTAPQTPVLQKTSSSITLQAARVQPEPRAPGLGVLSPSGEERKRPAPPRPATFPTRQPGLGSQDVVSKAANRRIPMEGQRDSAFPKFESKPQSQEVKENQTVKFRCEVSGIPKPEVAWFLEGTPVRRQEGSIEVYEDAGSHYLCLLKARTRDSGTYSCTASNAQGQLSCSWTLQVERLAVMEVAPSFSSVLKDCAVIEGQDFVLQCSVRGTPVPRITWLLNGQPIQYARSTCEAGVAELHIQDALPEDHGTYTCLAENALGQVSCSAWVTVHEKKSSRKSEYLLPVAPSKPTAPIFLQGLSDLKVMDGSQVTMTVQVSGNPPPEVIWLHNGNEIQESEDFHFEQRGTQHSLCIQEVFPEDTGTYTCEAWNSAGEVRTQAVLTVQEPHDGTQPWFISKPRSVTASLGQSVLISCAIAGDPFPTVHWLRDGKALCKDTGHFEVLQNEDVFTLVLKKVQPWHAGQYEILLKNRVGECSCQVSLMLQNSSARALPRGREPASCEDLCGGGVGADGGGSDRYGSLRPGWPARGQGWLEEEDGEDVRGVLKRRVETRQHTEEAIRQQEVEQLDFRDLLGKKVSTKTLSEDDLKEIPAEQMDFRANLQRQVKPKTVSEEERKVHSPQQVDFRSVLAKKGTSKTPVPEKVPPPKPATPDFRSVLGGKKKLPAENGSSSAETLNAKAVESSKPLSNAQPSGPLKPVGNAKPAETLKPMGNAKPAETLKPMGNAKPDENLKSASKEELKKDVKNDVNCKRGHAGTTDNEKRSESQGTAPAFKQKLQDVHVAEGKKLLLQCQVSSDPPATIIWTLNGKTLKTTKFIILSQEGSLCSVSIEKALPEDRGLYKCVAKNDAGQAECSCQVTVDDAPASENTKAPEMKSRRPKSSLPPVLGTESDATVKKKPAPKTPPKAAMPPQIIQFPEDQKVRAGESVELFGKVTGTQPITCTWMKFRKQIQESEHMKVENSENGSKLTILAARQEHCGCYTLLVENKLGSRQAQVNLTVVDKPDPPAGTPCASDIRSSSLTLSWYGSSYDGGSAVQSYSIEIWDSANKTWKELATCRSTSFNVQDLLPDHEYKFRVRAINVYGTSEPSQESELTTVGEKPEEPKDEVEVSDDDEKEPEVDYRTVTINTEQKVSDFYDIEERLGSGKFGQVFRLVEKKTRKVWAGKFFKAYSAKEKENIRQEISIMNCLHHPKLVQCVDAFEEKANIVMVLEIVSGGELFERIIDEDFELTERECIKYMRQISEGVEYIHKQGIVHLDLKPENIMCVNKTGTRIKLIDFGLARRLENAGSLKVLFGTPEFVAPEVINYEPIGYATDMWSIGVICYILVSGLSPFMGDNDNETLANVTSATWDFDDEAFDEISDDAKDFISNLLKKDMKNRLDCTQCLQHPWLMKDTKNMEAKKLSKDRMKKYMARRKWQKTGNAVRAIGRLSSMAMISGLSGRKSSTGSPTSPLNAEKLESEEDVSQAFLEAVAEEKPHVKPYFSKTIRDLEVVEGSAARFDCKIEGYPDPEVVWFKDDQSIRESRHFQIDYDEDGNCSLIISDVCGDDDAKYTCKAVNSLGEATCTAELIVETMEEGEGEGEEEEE
inactive: lapatinib -0.006 | pictilisib 0.015 | crizotinib 0.082 | [1] -0.181 | gandotinib 0.033 | tozasertib 0.114 | [2] -0.047 | nilotinib 0.138 | [3] -0.197 | [4] -0.108 | quisinostat 0.048 | tipifarnib -0.035 | [6] -0.175 | [7] 0.079
active: doramapimod 0.611 | bafetinib 0.712

NUP210 (UniProt Q8TEM1)
inactive: lapatinib -0.074 | pictilisib -0.076 | crizotinib -0.028 | [1] -0.034 | duvelisib 0.013 | gandotinib -0.08 | tozasertib -0.012 | doramapimod -0.017 | bafetinib -0.007 | [2] 0.044 | nilotinib -0.019 | [3] -0.008 | dasatinib -0.08 | [4] 0.009 | [5] 0.001 | quisinostat 0.084 | tipifarnib -0.043 | [6] -0.01 | [7] 0.059 | [8] -0.019

MXRA7 (UniProt P84157)
Sequence of UniProt P84157 (P84157 whole entry, looked up): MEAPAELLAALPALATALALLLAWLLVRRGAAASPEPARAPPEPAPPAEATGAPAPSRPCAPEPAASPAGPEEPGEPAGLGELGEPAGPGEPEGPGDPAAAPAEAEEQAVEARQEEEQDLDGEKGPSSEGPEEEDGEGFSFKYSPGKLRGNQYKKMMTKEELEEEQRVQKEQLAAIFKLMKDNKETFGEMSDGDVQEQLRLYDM
inactive: lapatinib -0.039 | crizotinib 0.103 | [1] -0.149 | duvelisib 0.056 | gandotinib -0.008 | tozasertib -0.05 | doramapimod 0.041 | [2] 0.096 | nilotinib -0.307 | [3] 0 | dasatinib 0.03 | [4] -0.202 | [5] -0.034 | quisinostat -0.069 | tipifarnib -0.006 | [6] 0.1 | [7] -0.078 | [8] -0.003

NTMT1 (UniProt S4R338)
inactive: lapatinib 0.082 | [7] -0.027

NSA2 (UniProt O95478)
inactive: lapatinib 0.014 | pictilisib -0.088 | [1] -0.036 | duvelisib -0.055 | gandotinib 0.159 | tozasertib -0.086 | bafetinib 0.064 | [2] 0.221 | nilotinib 0.102 | [3] -0.04 | dasatinib -0.323 | [4] -0.08 | [5] -0.113 | tipifarnib -0.004 | [7] 0.076 | [8] -0.15
